The source of these data is PubChem BioAssay (NCATS).

SMILES strings stand for the structures. Inconclusive results are not listed. A number with no mark means an inactive call. Active and inactive are the calls of the source. Calls follow the shape of the dose curve; as a rule, active = well fitted curve in the direction sought with a large enough effect; inconclusive = small, poorly fitted or top-dose-only effect, or another doubt; inactive = no such curve, though single readings can be large; an effect the other way counts as inactive or inconclusive.

In one assay the test system is Es-2. Kind of assay: Primary qHTS to identify gynecologic anti-cancer compounds using libraries of approved drugs and bioactive compounds (AID 1345084). Also: nearly all actives have a fitted effect of over 55% in size. To be noted: Gynecologic cancer cell panel viability, ATPlite luminescence, 48 h; series mostly up to 57.5 µM. In outline:
(§1)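 Cytotoxicity screen measuring ATP content by luciferase luminescence. Each compound is applied at five concentrations for 48 h at 37 C with 5% CO2.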
A general note: In qHTS, concentration-response curves come from the screen itself.

The next assay relates to HeLa. The description is as above. To be noted: Gynecologic cancer cell panel viability, ATPlite luminescence, 48 h; series mostly up to 57.5 µM. In outline:
as §1
A general note: ATP-based viability assays read luminescence as a measure of living cells.

The subject of a further assay is Hek293T. The description is as above. The following applies: Gynecologic cancer cell panel viability, ATPlite luminescence, 48 h, control line for the selectivity index; series mostly up to 57.5 µM. In outline:
as §1

The next assay has as its system JEG-3. Described as above. To be noted: Gynecologic cancer cell panel viability, ATPlite luminescence, 48 h; series mostly up to 57.5 µM. In outline: as §1
Another assay deals with OV90. The assay is described as above. The following applies: Gynecologic cancer cell panel viability, ATPlite luminescence, 48 h; series mostly up to 57.5 µM. The method in brief: as §1
The subject of another assay is PA-1. Described as above. To be noted: Gynecologic cancer cell panel viability, ATPlite luminescence, 48 h; series mostly up to 57.5 µM. The method in brief:
as §1

The test system of another assay is SKOV3. The description is as above. To be noted: Gynecologic cancer cell panel viability, ATPlite luminescence, 48 h; series mostly up to 57.5 µM. The method in brief: as §1
For another assay, the system named is Tov-21-G. The description is as above. To be noted: Gynecologic cancer cell panel viability, ATPlite luminescence, 48 h; series mostly up to 57.5 µM. The method in brief:
as §1

Another assay concerns Tov112D. The description is as above. The following applies: Gynecologic cancer cell panel viability, ATPlite luminescence, 48 h; series mostly up to 57.5 µM. The method in brief: as §1
A short description of assay [1]: Drug repurposing screens with cells derived from glioblastoma tumor samples (AID 1345199). Also: nearly all actives have a fitted effect of over 40% in size. Also: potency is read from the fitted curve at half-maximal effect. The following applies: GBM patient neurospheres viability, ATP luminescence, 48 h. The method in brief: (§2)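 Primary testing used CD133+ neurospheres from four GBM patients, seven concentrations, 48 h exposure and ATP-based viability; confirmation added three slower-growing patient lines.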

A further assay concerns astro. The assay is described as above. To be noted: viability, ATP luminescence, 48 h; series mostly up to 45.9 µM. In outline: as §2
Where [2] appears, read: at 20 µM (top of the series), tumour line C.
Setting [3] is: at 21.2 µM (top of the series), tumour line B.
[4] abbreviates: at 21.2 µM (top of the series), tumour line D.
[5] abbreviates: at 21.3 µM (top of the series), tumour line A.
Setting [6] is: at 45.9 µM (top of the series), tumour line B.
[7] abbreviates: at 46.1 µM (top of the series), tumour line C.
[8] abbreviates: at 45.9 µM (top of the series), tumour line D.
The mark [9] stands for this setting: at 46 µM (top of the series), tumour line A.
% is scaled to controls: 0 for no effect and ±100 for the full control effect.

On to `O=C(O)Cc1cc(I)c(Oc2ccc(O)c(I)c2)c(I)c1`, for which the Potency result in the assay with Es-2, in the assay on HeLa, with Hek293T, in the assay on JEG-3, in the assay with OV90 and in the assay on PA-1 was “inactive” in each case. Also, the Potency entry with Tov-21-G was “inactive”. Besides, the call with SKOV3 and in the assay with Tov112D was inactive. Besides, the activity, negative = cell killing is -19.1% in assay [1] (setting [2]), 6.94% in assay [1] (setting [3]), 9.76% in assay [1] (setting [4]) and -9.11% in assay [1] (setting [5]).
With `CN(C)CCCSc1ccccc1NC(=O)/C=C/c1ccccc1`, the Potency entry in the assay with Es-2, in the assay with HeLa, in the assay on Hek293T, with JEG-3, in the assay on PA-1 and in the assay on Tov-21-G was “inactive” in each case. For the same molecule, in the assay on astro, the Potency entry is “inactive”. Besides, the outcome in the assay with SKOV3 and with Tov112D was inactive. Also, the activity, negative = cell killing in [1] (setting [6]) is -25.4%. In addition, in [1] (tumour line A), the Potency was 10 µM (active).
For `Cc1c(N)nc([C@H](CC(N)=O)NC[C@H](N)C(N)=O)nc1C(=O)N[C@H](C(=O)N[C@H](C)[C@@H](O)[C@H](C)C(=O)N[C@H](C(=O)NCCc1nc(-c2nc(C(=O)NCCCCN=C(N)N)cs2)cs1)[C@@H](C)O)[C@@H](O[C@@H]1O[C@@H](CO)[C@@H](O)[C@H](O)[C@@H]1O[C@H]1O[C@H](CO)[C@@H](O)[C@H](OC(N)=O)[C@@H]1O)c1cnc[nH]1`, the values for the activity, negative = cell killing in assay [1] (setting [6]) and in [1] (setting [7]) were -16.7% and -15.4%, respectively.
Regarding `C=C1CC[C@H](O)CC1=C/C=C1\CCC[C@]2(C)[C@@H]([C@H](C)/C=C/[C@H](C)C(C)C)CC[C@@H]12`, the Potency entry in the assay with Es-2, in the assay with HeLa, with Hek293T, with JEG-3, in the assay on OV90 and in the assay on PA-1 was “inactive” each time. Moreover, the Potency entry in the assay with Tov-21-G was “inactive”. Besides, the call in the assay on SKOV3 and with Tov112D was inactive. Besides, in assay [1] (setting [7]), the activity, negative = cell killing was 6.83%. Further, the Potency in assay [1] (tumour line A) is 10 µM (active).
On to `CCOC(=O)C1=C(COCCN)NC(C)=C(C(=O)OC)C1c1ccccc1Cl` (centres undefined), for which the activity, negative = cell killing in assay [1] (setting [6]) was -28.9%. Further, the Potency in assay [1] (tumour line A) is 11.2 µM (active).
On to `C[N+]1(C)[C@@H]2CC(OC(=O)C(O)(c3cccs3)c3cccs3)C[C@H]1[C@@H]1O[C@@H]12` (some centres undefined), for which the activity, negative = cell killing in assay [1] (setting [6]) was -12.3%; in assay [1] (setting [8]), 0.442%; in assay [1] (setting [9]) it was -24.6%; in assay [1] (setting [7]), -20.7%. For the same molecule, in the assay on astro, the Potency entry was “inactive”.
For `O=C(O)c1cc(N=Nc2ccc(O)c(C(=O)O)c2)ccc1O` the same measures were -10.7%, -13.9%, -13.2%, -29.5% and “inactive”.
Regarding `CC(C)(CO)[C@@H](O)C(=O)NCCC(=O)NCCSSCCNC(=O)CCNC(=O)[C@H](O)C(C)(C)CO`, the activity, negative = cell killing in [1] (setting [6]) was -16.4%; in [1] (setting [8]) it was -15.1%; in assay [1] (setting [9]), -16.6%; in assay [1] (setting [7]) it was -15.9%. The Potency result in the assay on astro was “inactive”.
Turning to `NC(=O)[C@@H]1CCCN1C(=O)[C@H](Cc1cnc[nH]1)NC(=O)[C@@H]1CCC(=O)N1`, the activity, negative = cell killing is -8.63% in [1] (setting [6]), 6.97% in [1] (setting [8]), -26.1% in [1] (setting [9]) and 5.62% in assay [1] (setting [7]). For the same molecule, in the assay on astro, the Potency result was “inactive”.
For `O=C1c2c(O)cccc2[C@H]([C@@H]2O[C@H](CO)[C@@H](O)[C@H](O)[C@H]2O)c2cc(CO)cc(O)c21` the same measures were -6.89%, -4.21%, -19.8%, -2.48% and “inactive”.
For `O=C(O)c1ccc(NC2OC[C@@H](O)[C@H](O)[C@H]2O)cc1` (some centres undefined) the same measures were -2.93%, 0.684%, -26.5%, -13.1% and “inactive”.
For `CC(=O)Oc1cc(C(F)(F)F)ccc1C(=O)O`, the activity, negative = cell killing in assay [1] (setting [2]) was -16.9%; in assay [1] (setting [3]), -19.3%; in assay [1] (setting [4]), -15.7%; in assay [1] (setting [5]), -29%. Also, in the assay on astro, the Potency entry is “inactive”.
For the molecule `CCCCCCCCCCCCCCCC(=O)OC[C@H](COP(=O)([O-])OCC[N+](C)(C)C)OC(=O)CCCCCCCCCCCCCCC`, the activity, negative = cell killing in assay [1] (setting [6]) was -12.1%; in assay [1] (setting [8]) it was -1.49%; in [1] (setting [9]), -32.2%; in assay [1] (setting [7]), -17.2%. In addition, the Potency result in the assay with astro is “inactive”.
Turning to `C[C@@H]1O[C@@H](OC[C@H]2O[C@@H](Oc3c(-c4ccc(OCCO)c(OCCO)c4)oc4cc(OCCO)cc(O)c4c3=O)[C@H](O)[C@@H](O)[C@@H]2O)[C@H](O)[C@H](O)[C@H]1O`, the activity, negative = cell killing in assay [1] (setting [6]) is -5.23%; in assay [1] (setting [8]) it was -14.3%; in assay [1] (setting [9]) it was -13.8%; in [1] (setting [7]), -13.8%. The Potency entry with astro is “inactive”.
Regarding `NC(=O)OC[C@@H]1[C@H](NC(=O)/C(=N\OCC(=O)O)c2csc(N)n2)C(=O)N1S(=O)(=O)O`, the activity, negative = cell killing was 5.57% in assay [1] (setting [6]), 5.27% in assay [1] (setting [8]), -4.61% in assay [1] (setting [9]) and -1.35% in assay [1] (setting [7]). Besides, the Potency entry with astro is “inactive”.
Consider `O=C(NCCNCC(O)COc1ccc(O)cc1)N1CCOCC1` (centres undefined), for which the activity, negative = cell killing is -5.84% in assay [1] (setting [6]), -3.52% in assay [1] (setting [8]), -55.7% in [1] (setting [9]) and -0.52% in [1] (setting [7]). The Potency entry in the assay on astro was “inactive”.
Turning to `CN[C@@H]1[C@H](O[C@H]2[C@H](O[C@H]3[C@H](O)[C@@H](O)[C@H](N=C(N)N)[C@@H](O)[C@@H]3N=C(N)N)O[C@@H](C)[C@]2(O)C=O)O[C@@H](CO)[C@H](O)[C@H]1O`, the activity, negative = cell killing is 1.28% in assay [1] (setting [6]), -18.9% in assay [1] (setting [8]), -12% in [1] (setting [9]) and -1.08% in assay [1] (setting [7]). For the same molecule, in the assay with astro, the Potency result was “inactive”.
For `CC1C(=O)CC2C3(C)CCC2(C(C)C(=O)O)C(=O)C13` (centres undefined) the same measures were -19.4%, 8.38%, -22.7%, -6.43% and “inactive”.
Consider `F[Si-2](F)(F)(F)(F)F`, for which the activity, negative = cell killing in assay [1] (setting [6]) is 5.47%; in [1] (setting [8]), -3.02%; in assay [1] (setting [9]), -17.6%; in [1] (setting [7]), 30.2%. In addition, in the assay on astro, the Potency entry was “inactive”.
In the case of `CC[C@@H](C)[C@H](N)C(=O)O`, the activity, negative = cell killing is -5.93% in assay [1] (setting [6]), -17.3% in [1] (setting [8]), -37.7% in assay [1] (setting [9]) and -13.6% in assay [1] (setting [7]). Also, the Potency entry with astro is “inactive”.
With `CCC(C(=O)NC(N)=O)c1ccccc1` (centres undefined), the activity, negative = cell killing was -5.95% in assay [1] (setting [6]), -2.75% in assay [1] (setting [8]), -8.52% in assay [1] (setting [9]) and -14.2% in assay [1] (setting [7]). Moreover, in the assay on astro, the Potency result is “inactive”.
For `CNC(=O)c1c(I)c(C(=O)NCC(=O)Nc2c(I)c(C(=O)O)c(I)c(C(=O)NCCO)c2I)c(I)c(N(C)C(C)=O)c1I` the same measures were -2.37%, -21.2%, -7.61%, 3.32% and “inactive”.
Turning to `CC[C@H](C)[C@@H]1NC(=O)[C@H](Cc2ccc(O)cc2)NC(=O)[C@@H](N)CSSC[C@@H](C(=O)N2CCC[C@H]2C(=O)N[C@@H](CC(C)C)C(=O)NCC(N)=O)NC(=O)[C@H](CC(N)=O)NC(=O)[C@H](CCC(N)=O)NC1=O`, the activity, negative = cell killing is -4.51% in assay [1] (setting [6]), -1.96% in assay [1] (setting [8]), -11.4% in [1] (setting [9]) and -6.16% in [1] (setting [7]). Also, the Potency entry in the assay with astro was “inactive”.
